Inconclusive results are not listed. A number with no mark means an inactive call. The call rests on the fitted dose curve; in most records, active means well fitted cell-killing curve with a large enough effect; inconclusive means small, poorly fitted or top-dose-only effect; inactive means flat fitted curve, though single readings scatter. Where a SMILES comes first, the peptide text is derived from it. Bridges are numbered along the chain shown (N, C = ends). [ ]: non-standard residue; d: D form. hArg = N=C(N)NCCCC[C@H](N)C(=O)O; Mpa = O=C(O)CCS

Results on 40 compounds are retold here after PubChem BioAssay (NCATS).
On the % scale 0 is the no-effect control and ±100 the full control effect.

The nature of this assay: qHTS of pediatric cancer cell lines to identify multiple opportunities for drug repurposing: Primary screen for TC32 cells (AID 1347089). Further: nearly all actives have a fitted effect of over 60% in size. Conditions: TC32 Ewing sarcoma viability, CellTiter-Glo luminescence, 48 h; series mostly up to 45.8 µM; activity change, negative = cytotoxic: at the top concentration. The source says: Drug repurposing or repositioning has been offered as a strategy for drug development in oncology programs. This approach has special potential for childhood cancers and other rare or orphan diseases, where the expected return on new drug development has been a disincentive to pharmaceuticals.
In this project we exploit the poly-pharmacology of drugs to discover new indications via phenotypic screening of a panel of 19 well-characterized cell lines derived from solid tumors seen in children and adolescents. The goal is to identify approved drugs with previously unrecognized anticancer properties that has the potential to reveal new mechanisms and biological processes involved in carcinogenesis or drug resistance. We employed a titration-based paradigm (quantitative high-throughput screening or qHTS), where all compounds were tested at multiple concentrations for their effect on cell viability. Concentration-response curves (CRCs) were derived directly from the primary screen, and both potency and efficacy values were used to identify compounds with robust bioactivity profiles. We screened the NIH Chemical Genomics Center (NCGC) Pharmaceutical Collection (NPC) and Mechanism Interrogation Plate (MIPE) small molecule collections of approved and investigational compounds against these cell lines; and measured metabolically active cells after 48 hours of compound treatment as a proxy for cell viability.
Assay Submitter: Nathalia J. Martinez, National Center for Advancing Translational Sciences, National Institutes of Health, Rockville, MD, USA; email: natalia.martinez@nih.gov
[1] Shen, M et al. Quantitative high-throughput phenotypic screening of pediatric cancer cell lines identifies multiple opportunities for drug repurposing. Oncotarget 2017 Dec 19;9(4):4758-4772. PMID 29435139.
The cells were obtained from University of North Carolina (UNC), Pediatric Preclinical Testing Program (PPT), and Coriell Institute (CI).
qHTS cell viability assay:
Cells were assayed in growth media at a density of 500-1,000 cells/well. Five microliters of cells were dispensed into 1,536-well, white, solid-bottom, TC-treated plates (Greiner Bio One) using a multidrop dispenser and incubated at 37 degrees C, 5% CO2, under a humidified atmosphere for 5 hours. Twenty-three nanoliters of compounds and controls (neutral control DMSO or positive control bortezomib at final concentration of 2.3 uM) were subsequently transferred by Kalypsys pintool. For primary screens, the MIPE collection was tested at 11-point dilutions (final concentrations range from 0.78 nM to 46 µM) and the NPC collection at 8-point dilutions (final concentrations range from 0.59 nM to 46 µM). Compounds tested in follow-up screens were assayed at 11-point dilutions. Cells were incubated for 48 hours, followed by addition of 3 uL of CellTiter-Glo (Promega). After a 15min incubation at room temperature, samples were analyzed for luminescence intensity using a ViewLux High-throughput CCD imager equipped with clear filters.
(In qHTS, concentration-response curves come from the screen itself.)
`CC(C)=CCC/C(C)=C/CO`: the “activity change, negative = cytotoxic” value is 6.8%.

`O=C1c2cccc(O)c2C(=O)c2c(O)cccc21`: the “activity change, negative = cytotoxic” value was 13.5%.

As to `C[C@@H](N)C(=O)O`, the “activity change, negative = cytotoxic” value is 11.9%.

Take `CN/C(=C\[N+](=O)[O-])NCCSCc1csc(CN(C)C)n1`: the “activity change, negative = cytotoxic” value is 1.01%.

On to `O=S1(=O)OC(c2ccc(O)cc2)(c2ccc(O)cc2)c2ccccc21`, for which the “activity change, negative = cytotoxic” value was 5.63%.

`Nc1ncnc(Nc2ccccc2)n1`: the “activity change, negative = cytotoxic” value was 7.09%.

`O=c1[nH]c2cc(C(F)(F)F)c(N3CCOCC3)cc2n(CP(=O)(O)O)c1=O`: the “activity change, negative = cytotoxic” value is -0.566%.

As to `COc1ccc(Cc2cnc(N)nc2N)cc1OC`, the “activity change, negative = cytotoxic” value is 8.23%.

Take `CC(C)c1cc2c(cc1S(=O)(=O)O)[C@@]1(C)CCC[C@@](C)(C(=O)O)[C@@H]1CC2`: the “activity change, negative = cytotoxic” value was 13%.

As to `NC(=O)[C@@H]1CSSCCC(=O)N[C@@H](CCCCN=C(N)N)C(=O)NCC(=O)N[C@@H](CC(=O)O)C(=O)N[C@@H](Cc2c[nH]c3ccccc23)C(=O)N2CCC[C@H]2C(=O)N1` ([Mpa][hArg]GDWPC-NH2; disulfide 1-7), the “activity change, negative = cytotoxic” value was 7.79%.

For `CCCCCOC(=O)Nc1nc(=O)n([C@@H]2O[C@H](C)[C@@H](O)[C@H]2O)cc1F`, the “activity change, negative = cytotoxic” value was 0%.

On to `CNCc1ccccc1`, for which the “activity change, negative = cytotoxic” value is 2.81%.

Regarding `COC(=O)c1cccnc1`, the “activity change, negative = cytotoxic” value is 11.5%.

On to `CCCCC1(COC(=O)CCC(=O)O)C(=O)N(c2ccccc2)N(c2ccccc2)C1=O`, for which the “activity change, negative = cytotoxic” value was 14.6%.

On to `CC(=O)N[C@@H](Cc1ccc(O)cc1)C(=O)O`, for which the “activity change, negative = cytotoxic” value was -4.23%.

Consider `CC(=O)Oc1cccc(O)c1`, for which the “activity change, negative = cytotoxic” value was -2.42%.

Consider `Cc1ccccc1N=Nc1ccc(N=Nc2c(O)ccc3ccccc23)c(C)c1`, for which the “activity change, negative = cytotoxic” value was -4.39%.

As to `C/C=C1\[C@H]2C=C(C)C[C@]1(N)c1ccc(=O)[nH]c1C2`, the “activity change, negative = cytotoxic” value was 12.6%.

With `CCN(CC)CCc1nc(-c2ccccc2)no1`, the “activity change, negative = cytotoxic” value was 15.5%.

In the case of `OC[C@@H](O)[C@@H](O)[C@H](O)[C@H](O)CO`, the “activity change, negative = cytotoxic” value was 7.22%.

Take `O=C(O)Cc1cn(-c2ccccc2)nc1-c1ccc(Cl)cc1`: the “activity change, negative = cytotoxic” value is 8.32%.

Consider `NS(=O)(=O)c1cc2c(cc1C(F)(F)F)NCNS2(=O)=O`, for which the “activity change, negative = cytotoxic” value was 1.9%.

As for `CC1(C)[C@@H](OC(=O)CCC(=O)O)CC[C@]2(C)[C@H]3C(=O)C=C4[C@@H]5C[C@@](C)(C(=O)O)CC[C@]5(C)CC[C@@]4(C)[C@]3(C)CC[C@@H]12`, the “activity change, negative = cytotoxic” value is 8.21%.

On to `CC(=O)Nc1ccc(C(=O)O)cc1`, for which the “activity change, negative = cytotoxic” value was 12.1%.

With `CCCCCCCCCCOc1cc2c(=O)c(C(=O)OCC)c[nH]c2cc1OCC`, the activity change, negative = cytotoxic is 8.44% [at 4.81 µM].

`O=C(O)CCCCC1CCSS1` (stereo not given): the “activity change, negative = cytotoxic” value was 15.9%.

For `O=C(/C=C/c1ccc(O)c(O)c1)O[C@@H]1C[C@@](OC(=O)/C=C/c2ccc(O)c(O)c2)(C(=O)O)C[C@@H](O)[C@@H]1O`, the “activity change, negative = cytotoxic” value is 0.46%.

For the compound `O=C(O)c1cc(=O)c2ccccc2o1`, the “activity change, negative = cytotoxic” value was 8.23%.

As to `CC(=O)N(CC(O)CO)c1c(I)c(C(=O)NCC(O)CO)c(I)c(C(=O)NCC(O)CO)c1I` (stereo not given), the “activity change, negative = cytotoxic” value is 6.91%.

Take `O=C(NCC(O)CO)c1c(I)c(C(=O)NCC(O)CO)c(I)c(N(CCO)C(=O)CO)c1I` (stereo not given): the “activity change, negative = cytotoxic” value is 5.15%.

With `CC1CC(OC(=O)c2ccccc2O)CC(C)(C)C1` (stereo not given), the “activity change, negative = cytotoxic” value was -3.75%.

Regarding `CC(=O)N(CC(O)CN(C(C)=O)c1c(I)c(C(=O)NCC(O)CO)c(I)c(C(=O)NCC(O)CO)c1I)c1c(I)c(C(=O)NCC(O)CO)c(I)c(C(=O)NCC(O)CO)c1I` (stereo not given), the “activity change, negative = cytotoxic” value was 8.62%.

Consider `Cc1ccc(S(=O)(=O)NC(=O)NC2CCCCC2)cc1`, for which the “activity change, negative = cytotoxic” value was 8.65%.

Turning to `CCCNC(C)C(=O)Nc1c(C)csc1C(=O)OC` (stereo not given), the “activity change, negative = cytotoxic” value is 10.5%.

Regarding `CCCCCC(C)N` (stereo not given), the “activity change, negative = cytotoxic” value was 8.59%.

As for `CC(C)(C)C(=O)OCOC(=O)[C@@H]1N2C(=O)[C@@H](NC(=O)[C@H](N)c3ccccc3)[C@H]2SC1(C)C`, the “activity change, negative = cytotoxic” value was 7.4%.

Turning to `CC1CCc2cc(F)cc3c(=O)c(C(=O)O)cn1c23` (stereo not given), the “activity change, negative = cytotoxic” value was 13.2%.

As for `CCN1CC(CCN2CCOCC2)C(c2ccccc2)(c2ccccc2)C1=O` (stereo not given), the “activity change, negative = cytotoxic” value is 3.47%.

On to `CO[C@@]1(NC(=O)C(C(=O)O)c2ccc(O)cc2)C(=O)N2C(C(=O)O)=C(CSc3nnnn3C)CO[C@@H]21` (stereo not given in full), for which the “activity change, negative = cytotoxic” value was 1.93%.

On to `COc1ccc(C(=O)NCc2ccc(OCCN(C)C)cc2)cc1OC`, for which the “activity change, negative = cytotoxic” value was 4.58%.
